“And” between values parts separate entries of the source, which are not always exact repeats. Equal entries are not always repeated. The panel holds about 79,000 compounds, 15% with a hit somewhere; the sample as a whole holds those more often. Some structures have more than one record in an assay (separate samples or runs), and their calls can disagree. The source made the active and inactive calls. No stated cut-off is given here; in the data, active means growth inhibition above about 70%; inactive means the rest.
Legend:
[1] = NCI Yeast Anticancer Drug Screen. Data for the rad50 strain (AID 155);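 further: 0% = growth of vehicle-only cultures of the same strain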; details: S. cerevisiae rad50 strain growth inhibition; at 50.0 µM; stronger effect = higher value
In short: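 Cells are treated with compound, grown, and their growth is then scored against vehicle-only cultures of the same repair-deficient yeast strain.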

[2] = NCI Yeast Anticancer Drug Screen. Data for the mec2-1 strain (AID 157); details: S. cerevisiae mec2-1 strain, at 50.0 µM, stronger effect = higher value
In short: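 Readout is yeast growth inhibition, normalised to vehicle-treated controls, in the mec2-1 strain exposed to compound.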

[3] = NCI Yeast Anticancer Drug Screen. Data for the sgs1 mgt1 strain (AID 161);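 further: 0% = growth of cultures given vehicle only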; details: S. cerevisiae sgs1 mgt1 strain, at 50.0 µM, stronger effect = higher value
In short: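 This yeast growth screen uses a strain with defined DNA-repair lesions; compound-treated growth is compared with vehicle-treated growth.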

[4] = NCI Yeast Anticancer Drug Screen. Data for the cln2 rad14 strain (AID 165);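 further: 0% = growth equal to vehicle treated cultures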; details: S. cerevisiae cln2 rad14 strain, at 50.0 µM, stronger effect = higher value
In short: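 Relative to vehicle controls, growth inhibition of compound-treated cln2 rad14 yeast was recorded.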

[5] = NCI Yeast Anticancer Drug Screen. Data for the bub3 strain (AID 167); details: S. cerevisiae bub3 mutant strain, at 50.0 µM, stronger effect = higher value
In short: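 Part of a panel of yeast mutants defective in DNA damage repair or cell cycle regulation. Each strain is grown with compound, and inhibition is calculated relative to solvent-treated cultures.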

[6] = NCI Yeast Anticancer Drug Screen. Data for the mlh1 rad18 strain (AID 175); details: S. cerevisiae mlh1 rad18 strain growth inhibition; at 50.0 µM; stronger effect = higher value
In short: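 Test agents were incubated with a yeast strain of defined genotype (DNA damage repair defect). Inhibition of growth was derived by comparison with vehicle-exposed cultures.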

Measured: growth inhibition

COC1OCC(OC(=O)c2ccccc2)C(OC(=O)c2ccccc2)C1OC(=O)c1ccccc1 (stereo unspecified)
inactive: [1] 7.5% and 19.6% | [2] 1.15% and -3.25% | [3] 15.7% and -3.7% | [4] 19.5% and -0.3% | [5] -1.55% and -3.65% | [6] 6.15% and -8.55%

Cc1ccc(S(=O)(=O)NC(C(=O)O)C(C)C)cc1 (stereo unspecified)
inactive: [1] 11.5% and -39.5% | [2] 3.75% and -12.9% | [3] -8.8% and -51.1% | [4] -1.2% and -20.2% | [5] 35% and -16.2% | [6] 0.45% and -18.9%

OC1CCN2Cc3ccccc3N=C12 (stereo unspecified)
inactive: [1] 3.1% and 22.2% | [2] -0.3% and 21.7% | [3] 17.4% and -5.9% | [4] 4.5% and 15.8% | [5] -3.05% and 13.4% | [6] -2% and -16.8%

O=CC(O)C(O)C(OC1OC(CO)C(O)C(O)C1O)C(O)CO (stereo unspecified) (tested in a mixture with another compound)
96.5% (active) and 36.4% (inactive): [2]
89.5% (active) and 38% (inactive): [1]
94.3% (active) and 55.4% (inactive): [3]
95.3% (active) and 49.9% (inactive): [6]
active: [4] 93.8% and 78.4% | [5] 98.2% and 80.7%

O=c1[nH]c(CCc2ccccc2)nc2ccccc12
inactive: [1] -5.1% and -47.5% | [2] 7.85% and -42.1% | [3] -7.2% and -23.5% | [4] -38% and -11.1% | [5] -26.8% and -31.9% | [6] -2.8% and -4.05%

CCCSc1nc(COC(=O)NC)c(COC(=O)NC)n1C
inactive: [1] -5.1% and -10% | [2] -25.1% and 2% | [3] -5.8% and -9.1% | [4] -12% and 2.95% | [5] -5.1% and -2% | [6] -20.4% and 4.85%

O=S(=O)(O)CCO
inactive: [1] 13.6% and -1.9% | [2] -8.35% and -8.7% | [3] 20.7% and 9.75% | [4] 19.1% and 16.2% | [5] 0.3% and -3.5% | [6] 2.25% and 28%

CCCCCCCCCCCC(=O)Nc1ccccc1
inactive: [1] -22.6% and -29.2% | [2] -4.05% and -16.9% | [3] 1.2% and -18.3% | [4] -31.7% and -71% | [5] 24.8% and -9.7% | [6] 14.4% and -31.1%

Cc1nc2ccc(Br)cc2c(=O)n1-c1ccc(NC2OC(CO)C(O)C(O)C2O)cc1 (stereo unspecified)
inactive: [1] 49.9% and -0.75% | [2] 36.6% and -23.4% | [3] -33.1% and 0.7% | [4] -3.65% and -35.2% | [5] -49.1% and -7.65% | [6] -60.5% and -10.8%

O=C1NC(CCCl)C(=O)NC1CCCl (stereo unspecified)
inactive: [1] 1.6% and -0.7% | [2] -2.05% and 4.55% | [3] -16.1% and -3.55% | [4] -10.2% and -7.55% | [5] -1.45% and 2.4% | [6] 1.6% and -1.35%

CC1(O)C(=O)OC(CO)C1O (stereo unspecified)
inactive: [1] 1.4% and 7.1% | [2] 1.6% and 7.15% | [3] -3.45% and -1% | [4] -15.8% and -6.6% | [5] -5.65% and 2.4% | [6] 5.1% and 3.25%

O=C(NC(=O)C(C(=O)c1ccccc1)c1ccccc1)c1ccccc1 (stereo unspecified)
inactive: [1] -3.95% and 2.65% | [2] 2.1% and -1.35% | [3] -6.9% and -12.2% | [4] 0.15% and 9.9% | [5] 5.6% and -4.05% | [6] -5.05% and -6.25%

NCCC(=O)c1ccccc1
inactive: [1] -8.25% and 0.05% | [2] -4.2% and 6.2% | [3] -14.6% and -1.4% | [4] -17.4% and 7.65% | [5] -19.5% and 7.95% | [6] -2.7% and 25.3%

OCC(O)C1OC(Oc2ccccc2)C(O)C(O)C1O (stereo unspecified)
inactive: [1] 2.5% and 35.6% | [2] 32.9% and -1.85% | [3] -6.75% and 4.1% | [4] -3% and -28.4% | [5] 31.3% and 7.35% | [6] 24% and 17.4%

NC(=S)N/N=C/c1ccc([N+](=O)[O-])cc1
inactive: [1] 40.4% and 11.5% | [2] 29.7% and 13.2% | [3] 29.2% and 4.5% | [4] 24.1% and 20.6% | [5] 5.7% and 3.7% | [6] 30.9% and 5.95%

O=C(Oc1ccc(Br)cc1)c1ccccc1
inactive: [1] 0.75% and 5.6% | [2] -12.8% and -7.05% | [3] -4.35% and -0.05% | [4] -13.9% and -27.1% | [5] 30.9% and 13.7% | [6] -6.1% and 29.4%

O=C1/C(=C/c2ccc(F)cc2)CCC/C1=C\c1ccc(F)cc1
inactive: [1] 26.6% and -14.2% | [2] -25.7% and -10.3% | [3] 34.2% and 1.45% | [4] 27.7% and -21.4% | [5] 15.4% and -5.45% | [6] 18.9% and -6.1%

O=C(O)CCCCC(=O)O
inactive: [1] 2.1% and -5.2% | [2] -6.65% and -1.2% | [3] -3.8% and -32.5% | [4] -30.3% and 8% | [5] -18.1% and -22.1% | [6] -5.6% and 6.85%

Cn1c(=O)c2[nH]cnc2n(C)c1=O
inactive: [1] 4.5% and 10.1% | [2] -16.1% and 2.3% | [3] -35.5% and -20.8% | [4] -23.8% and -9.25% | [5] -3.95% and -2.2% | [6] 19.1% and 2.8%

O=C(O)CCC(C(=O)O)N1C(=O)c2ccccc2C1=O (stereo unspecified)
inactive: [1] 9.3% and -0.9% | [2] -0.3% and -41.5% | [3] 0.3% and -24.4% | [4] -30.1% and -10.7% | [5] 3.75% and -48.2% | [6] 8.6% and -0.75%

NCC1CCC(CN)CC1 (stereo unspecified)
inactive: [1] -23.9% and -37.9% | [2] -40.7% and -33.4% | [3] -17.6% and -24.7% | [4] -5.15% and 12.1% | [5] -28.9% and -25.8% | [6] -19.9% and -7.3%
